# An excerpt weighted towards active compounds, which were near 3% of everything screened.
# PMP22 txn prim – Cell-based coincidence reporter assay to measure PMP22 gene transcription in S16 Pmp22-F2sN cells - Primary screen; S16 Pmp22-F2sN Schwann cells, FLuc/NLuc coincidence luminescence, 24 h; Potency, µM (series often up to 57.5 µM), for inactives: top-dose activity change, negative = inhibition, most hits filed as inhibitors; 43,000 compounds, 2% hits; AID 1508649, 2021; active means clear falling dose curves in both reporters; inconclusive means both reporters move, but less clearly or upward; inactive means either reporter flat; the % is the NLuc reporter signal; further: potency means the concentration at half of the fitted maximal effect; on the % scale 0 is the no-effect control and ±100 the full control effect
#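 qHTS, 1536-well. Cells seeded, compounds added by pin tool, 24 h 37C. Nano-Glo reagent 1 (lysis/FLuc), 10 min RT, read; Stop&Glo, 10 min RT, read NLuc.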
# mTORC1 inh – Acumen qHTS Assay for Inhibitors of the mTORC1 Signaling Pathway in MEF (Tsc2-/-, p53-/-) Cells: Sytravon. Tsc2-/- p53-/- MEF, phospho-rpS6 immunofluorescence/PI, 24 h. Potency, µM (series often up to 38.3 µM), inactives show at the highest dose activity change, negative = inhibition, actives largely listed as inhibitors. 44,000 compounds, 0.78% hits. AID 493208, 2011;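 further: potency means the concentration at half of the fitted maximal effect; plate controls were DMSO for no effect and rapamycin for full effect; nearly all actives have a fitted effect of over 50% in size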
#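 Immunofluorescence of rpS6 phosphorylation in Tsc2-/-, p53-/- MEFs after 24 h compound exposure, normalized to propidium iodide signal. Activity is expressed as % positive cells, thresholded with 7.5 nM rapamycin.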
# S16 F2sN tox – Cell viability qHTS assay in S16 Pmp22-F2sN cells; S16 Pmp22-F2sN Schwann cells viability, CellTiter-Glo, 24 h; Potency, µM (series often up to 57.5 µM), inactives show at the top dose activity change, negative = cytotoxicity, actives largely listed as cytotoxic; 43,000 compounds, 0.48% hits; further: potency means the concentration at half of the fitted maximal effect; on the % scale 0 is the no-effect control and ±100 the full control effect; nearly all actives have a fitted effect of over 65% in size
#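 Used to flag compounds lowering reporter output through toxicity, this quantitative HTS measures ATP-based CellTiter-Glo luminescence in S16 Pmp22-F2sN Schwann cells after 24 h compound exposure at 37C.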
# p53null 39C tox – qHTS Screen for Compounds that Selectively Target Cancer Cells with p53 Mutations: Cytotoxicity of p53 Null Cells at the Nonpermissive Temperature | AID 904, 2007 | Potency, µM (doses to about 46.1 µM), for the others: top-dose activity, negative = cell killing, usual class: cytotoxic | H1299 p53-null (neo) cells, 39C, ATPlite viability, 24 h | 55,000 compounds, 0.97% hits;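 further: potency means the concentration at half of the fitted maximal effect; 0% = DMSO only and -100% = full killing by 100 µM tamoxifen; nearly all actives have a fitted effect of over 50% in size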
#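 Cells seeded at 600/well, 37C overnight. Compound added (up to 46 uM), plates shifted to 39C for 24 hr. ATPlite added, luminescence read after 20 min at room temperature.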
# SKOV3 invasion – Primary qHTS assay for Inhibitors of ovarian cancer metastasis using an organotypic tumor microenvironment (TME) model; Potency, µM (titrated, usually from 45.8 µM), for inactives: at the top dose activity change, negative = inhibition, usual class: inhibitors; 46,000 compounds, 0.1% hits; SKOV3ip1-GFP adhesion/invasion on 3D omental model, fluorescence;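 further: potency means the concentration at half of the fitted maximal effect; plate controls were DMSO wells for no effect and tomatine positive control wells for full effect; nearly all actives have a fitted effect of over 65% in size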
#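 Adhesion/invasion was scored as fixed GFP-labeled SKOV3ip1 cell counts (488/509 nm), normalized to DMSO and tomatine controls. Cancer cells in serum-free medium, with four compound doses (0.36-46 umol/L), sat 2 hr at RT then 16 hr at 37 C on a 48 hr fibroblast/mesothelial/ECM culture.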
# p53null 32C tox – qHTS Screen for Compounds that Selectively Target Cancer Cells with p53 Mutations: Cytotoxicity of p53 Null Cells at the Permissive Temperature. H1299-neo p53 null cells, ATP luminescence, 24 h, 32C. Potency, µM (top dose mostly 46.1 µM), inactives show at the highest dose activity change, negative = cytotoxicity, usual class: cytotoxic. 55,000 compounds, 0.62% hits. AID 903, 2007;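 further: potency means the concentration at half of the fitted maximal effect; 0% = DMSO only and -100% = full killing by 100 µM tamoxifen; nearly all actives have a fitted effect of over 55% in size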
#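 Cytotoxicity: H1299-neo (no p53), 32C, 24 h treatment. Concentrations up to 46 uM. Readout cellular ATP, luminescence. Normalization to DMSO basal and tamoxifen 100 uM maximal kill.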
# NLuc saturating – Biochemical NLuc saturation counterscreen for small molecule modulators of PMP22 gene expression - Nano-Glo assay. shares compounds with PMP22 txn prim. Secreted NLuc enzyme (filtered S16 cell medium), Nano-Glo luminescence. Potency, µM (highest dose often 57.5 µM), for inactives: at the top dose activity change, negative = inhibition, usual class: inhibitors. 690 compounds, 4% hits. AID 1508638, 2021; further: potency means the concentration at half of the fitted maximal effect; on the % scale 0 is the no-effect control and ±100 the full control effect
# NLuc Km ctr – Biochemical coelenterazine-based NLuc counterscreen for small molecule modulators of PMP22 gene expression - Km assay; shares compounds with PMP22 txn prim; secreted NLuc enzyme, coelenterazine luminescence, Km conditions; Potency, µM (highest dose often 57.5 µM), inactives show top-dose activity change, negative = inhibition, hits mostly inhibitors; 690 compounds, 5% hits; further: potency means the concentration at half of the fitted maximal effect; on the % scale 0 is the no-effect control and ±100 the full control effect
# FLuc ctr PMP22 – Biochemical FLuc counterscreen for small molecule modulators of PMP22 gene expression. shares compounds with PMP22 txn prim. purified P. pyralis FLuc, luminescence, 10 min. Potency, µM (doses to about 57.5 µM), for the others: top-dose activity, negative = inhibition, hits mostly inhibitors. 690 tested, under 10 active. AID 1508640, 2021; further: % of control where 0% means no effect
# Target sequence (P08659 whole entry, looked up): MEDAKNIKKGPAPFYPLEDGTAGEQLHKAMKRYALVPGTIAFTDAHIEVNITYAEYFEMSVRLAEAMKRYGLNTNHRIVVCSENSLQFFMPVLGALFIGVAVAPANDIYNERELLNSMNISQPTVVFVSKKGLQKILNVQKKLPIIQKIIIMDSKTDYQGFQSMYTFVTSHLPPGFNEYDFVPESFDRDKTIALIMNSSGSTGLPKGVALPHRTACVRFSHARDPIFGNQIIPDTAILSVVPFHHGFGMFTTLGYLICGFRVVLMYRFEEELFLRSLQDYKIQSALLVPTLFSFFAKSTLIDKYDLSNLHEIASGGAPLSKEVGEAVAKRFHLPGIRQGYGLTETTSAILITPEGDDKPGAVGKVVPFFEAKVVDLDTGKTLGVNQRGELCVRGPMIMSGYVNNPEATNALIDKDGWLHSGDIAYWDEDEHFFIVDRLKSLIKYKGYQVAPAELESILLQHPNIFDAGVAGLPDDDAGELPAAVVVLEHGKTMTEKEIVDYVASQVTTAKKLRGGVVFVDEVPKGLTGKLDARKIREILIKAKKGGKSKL
# S16 viab conf – Cell viability qHTS assay in S16 Pmp22-F2sN cells - Confirmatory screen; S16 Schwann cells viability, CellTiter-Glo ATP luminescence, 24 h; Potency, µM (doses to about 57.5 µM), for inactives: at the highest dose activity change, negative = viability loss, hits mostly cytotoxic; shares compounds with PMP22 txn prim; 690 compounds, 7% hits; AID 1508641, 2021; further: potency means the concentration at half of the fitted maximal effect; on the % scale 0 is the no-effect control and ±100 the full control effect
# PMP22 txn cnf – Cell-based coincidence reporter assay to measure PMP22 gene transcription in S16 Pmp22-F2sN cells - Confirmatory screen; shares compounds with PMP22 txn prim; S16 Schwann cells Pmp22-F2sN, dual luciferase, 24 h; Potency, µM (top dose mostly 57.5 µM), without a hit: at the top dose activity change, negative = inhibition, usual class: inhibitors; 690 compounds, 22% hits; AID 1508646, 2021; active means clear falling dose curves in both reporters; inconclusive means both reporters move, but less clearly or upward; inactive means either reporter flat; the % is the FLuc reporter signal; further: potency means the concentration at half of the fitted maximal effect
# PMP22 prot conf – Cell-based HiBiT reporter assay to measure PMP22 protein expression in S16 Pmp22-HiBiT cells - Confirmatory screen; Potency, µM (highest dose often 27.9 µM), for the others: at the top dose activity change, negative = inhibition, actives largely listed as inhibitors; AID 1508647, 2021; 95 tested, under 10 active; S16 Schwann cells Pmp22-HiBiT, luminescence, 48 h; shares compounds with PMP22 txn prim
# Target sequence (P25094 whole entry, looked up): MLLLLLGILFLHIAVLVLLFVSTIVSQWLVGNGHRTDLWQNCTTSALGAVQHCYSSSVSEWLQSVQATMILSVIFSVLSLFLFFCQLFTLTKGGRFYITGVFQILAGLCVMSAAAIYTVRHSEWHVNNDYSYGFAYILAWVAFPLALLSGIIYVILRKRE
# An asterisk follows results filed as active; i = inactive; ? = inconclusive; nt = no result shown; [ ] = dose if it differs, or a comment. Unless noted, the call rests on the fitted dose curve; in most records, active means well fitted curve in the direction sought with a large enough effect; inconclusive means small, poorly fitted or top-dose-only effect, or another doubt; inactive means no such curve, though single readings can be large; an effect the other way counts as inactive or inconclusive.
SMILES,PMP22 txn prim,mTORC1 inh,S16 F2sN tox,p53null 39C tox,SKOV3 invasion,p53null 32C tox,NLuc saturating,NLuc Km ctr,FLuc ctr PMP22,S16 viab conf,PMP22 txn cnf,others
Cc1ccc(NC(=O)c2ccccc2O)cc1,nt,nt,nt,10µM*,nt,12.6µM*,nt,nt,nt,nt,nt,
CCCCCCOc1ccc(/C=C/C(=O)Nc2sc3c(c2C(=O)OC)CCC3)cc1OC,6.96µM*,9.9%,?,14.5%,?,1.3%,-1.3%,-2.6%,-11.0%,11.1%,38.8%,
CC(C)(C)[N+]([O-])=Cc1ccc(S(=O)(=O)O)cc1S(=O)(=O)O,nt,nt,nt,nt,-0.7%,nt,nt,nt,nt,nt,nt,
Cc1ccc(C(=O)Nc2ccc(S(=O)(=O)N3CCC(c4nc5ccccc5s4)CC3)cc2)cc1,11.9µM*,2.5%,8.5%,-8.8%,-12.6%,-5.6%,0.4%,4.8%,6.4%,-47.4%,14.5µM*,PMP22 prot conf=?
O=C(NOCC(O)CO)c1cc(Br)c(F)c(F)c1Nc1ccc(I)cc1F (centres undefined),nt,nt,nt,nt,6.4%,nt,nt,nt,nt,nt,nt,
COc1ccc(NC(=O)Cn2c(=O)n(Cc3ccccc3Cl)c(=O)c3cc(OC)c(OC)cc32)cc1OC,13.4µM*,-5.6%,23.9%,-21.1%,-4.4%,-7.4%,-0.6%,4.9%,-2.3%,11.3%,2.1%,
Cc1cc(Nc2nc(N[C@@H](C)c3ncc(F)cn3)ncc2Cl)n[nH]1,nt,nt,nt,nt,8.6%,nt,nt,nt,nt,nt,nt,
CCc1ccc(-c2nc(CN3CCC(C(=O)NCCc4ccc(Cl)cc4)CC3)c(C)o2)cc1,16.3µM*,-3.7%,15.8%,-16.5%,4.5%,0.5%,-7.3%,1.8%,-12.9%,?,?,
CC1COC2(CCN(c3nc(=O)c4cc(C(F)(F)F)cc([N+](=O)[O-])c4s3)CC2)O1 (centres undefined),nt,nt,nt,nt,-4.6%,nt,nt,nt,nt,nt,nt,
COc1ccc(Cl)cc1NS(=O)(=O)c1cc(-c2cc(C)no2)ccc1C,-9.2%,-23.7%,-18.8%,-19.8%,-21.7%,-5.0%,nt,nt,nt,nt,nt,
CCCCCS(=O)(=O)c1oc(-c2cccs2)nc1S(=O)(=O)c1ccc(C)cc1,13.4µM*,3.7%,?,8.5%,?,19.0%,-8.9%,2.4%,-2.0%,?,17.2µM*,PMP22 prot conf=35.9%
COc1c(OCCCN2CCOCC2)ccc2c3n(c(=NC(=O)c4cnc(N)nc4)nc12)CCN3,nt,nt,nt,nt,-4.0%[23.2 µM],nt,nt,nt,nt,nt,nt,
COc1ccc(-c2cc(C(F)(F)F)nc(NCCc3ccccc3)n2)cc1OC,12.9µM*,3.2%,4.2%,-7.7%,i,-4.7%,-14.8%,-18.4%,1.4%,-17.9%,0.7%,
CCc1cnn2c(NCc3ccc[n+]([O-])c3)cc(N3CCCC[C@@H]3CCO)nc12,nt,nt,nt,nt,-2.2%,nt,nt,nt,nt,nt,nt,
COC(=O)N/N=C/c1c(C)nn(-c2cccc(Cl)c2)c1Cl,nt,nt,nt,nt,nt,6.2%,nt,nt,nt,nt,nt,
COc1ccc(C)cc1NC(=O)Nc1cccc(-c2noc(C)n2)c1,?,?,11.2%,-15.7%,11.6%,-11.1%,nt,nt,nt,nt,nt,
CCOc1ccc(S(=O)(=O)NCC(c2ccco2)S(=O)(=O)c2ccc(C)cc2)cc1 (centres undefined),?,0.9%,-2.0%,-4.7%,-1.5%,0.9%,nt,nt,nt,nt,nt,
COc1ccc(C(=O)c2oc3ccccc3c2NC(=O)c2ccc(F)cc2)cc1,-19.5%,9.6%,3.1%,9.3%,i,-5.7%,nt,nt,nt,nt,nt,
CCC1=Nc2cc(C(=O)NCCCOC)ccc2Sc2ccc(Br)cc21,1.27µM*,?,1.2%,?,i,5.8%,-11.2%,-5.5%,8.0%,?,?,PMP22 prot conf=?
COc1ccccc1CNC(=O)CCCCn1c(=O)c2ccccc2n(Cc2ccccc2C)c1=O,14.1µM*,-8.4%,-4.5%,-6.6%,i,7.5%,-16.3%,?,1.9%,-25.7%,?,
CCOC(=O)N1CCN(Cc2nc3cc(NC(=O)c4ccc(OC)cc4)ccc3n2C(C)C)CC1,?,?,-18.8%,7.2%,-17.1%,-11.1%,nt,nt,nt,nt,nt,
